Assay results published in ChEMBL document CHEMBL4513216, “Probing the Open Global Health Chemical Diversity Library for Multistage-Active Starting Points for Next-Generation Antimalarials” (ACS Infect Dis, 2020).
Hit rate of the full screen: of about 69,000 compounds, about 8,600 (12%) showed an effect of 50% or more. This excerpt belongs to a sample that is enriched for strong results.

Each molecule was assayed on Plasmodium berghei (assay: Screen against P. berghei liver stage (PbLuc), transformed with Luciferase, at 10uM). Details: tested at 10 uM.
Type: functional, HepG2
Molecule `CN1CCN([C@@H]2CN(C(=O)c3cc4ccc(F)cc4[nH]3)C[C@H]2O)CC1` has an INHIBITION of 36%. With `O=C(CN1C=Nc2ccccc2S1(=O)=O)NCc1ccccc1` the INHIBITION was 7.27%. Work on `CCOc1ccc(C#N)cc1NCc1cc(C)on1` yielded an INHIBITION of 51.7%. `Cn1cncc1CNC1CC2(CCN(S(C)(=O)=O)CC2)c2ccccc21` (stereo unspecified) was tested, and the INHIBITION was 23.1%. `CN1CCOC(CN(C(=O)CCCn2cccn2)c2nccs2)C1` (stereo unspecified) was tested, and the INHIBITION was -14.6%. In the case of `CC(C)N(CC1CCCN(Cc2ccon2)C1)C(=O)OC(C)(C)C` (stereo unspecified), the INHIBITION is reported as 39.9%. In the case of `COCCc1ncc(CNC2(c3ccc(Cl)cc3)CC2)cn1`, the INHIBITION is reported as -57.4%. In the case of `O=C(NCC1Cn2nnc(-c3ccncc3)c2CO1)c1ccc[nH]1` (stereo unspecified), the INHIBITION is reported as 31.4%. `CCC(C)N(Cc1cnc(NCC(=O)O)nc1)Cc1ccsc1` (stereo unspecified) showed an INHIBITION of 41.3%. Work on `Cn1cc(I)c(C(=O)NC2CCCCC2)n1` yielded an INHIBITION of 25.4%. In the case of `Cc1cnc(C2CCCN(C(=O)c3c[nH]c(=O)[nH]c3=O)C2)s1` (stereo unspecified), the INHIBITION is reported as 38.2%. Molecule `O=C(CN1CC(c2nc(Cc3ccccc3)no2)C1)NCC1CCCO1` (stereo unspecified) has an INHIBITION of 2.55%. In the case of `CCc1c(C)nc(-n2nc(-c3cccs3)cc2N)[nH]c1=O`, the INHIBITION is reported as -90.8%. In the case of `O=c1[nH]c2nc(NC3CC3)ncc2c(=O)n1-c1ccc(F)cc1`, the INHIBITION is reported as 13.8%. `CCc1nccn1CCC(=O)N1CCCC1c1ccc(F)cc1` (stereo unspecified) was tested, and the INHIBITION was 29.4%. `OCCOc1cc(F)ccc1NCc1ccc(F)c(F)c1` showed an INHIBITION of -16.8%. `COCC1CC2(CCN(Cc3cnn(C)c3)CC2)CN1C(C)C` (stereo unspecified) showed an INHIBITION of 37.5%. Molecule `Cc1ccc2c(c1)N(C(=O)c1cc[nH]c(=O)c1)CC(C)O2` (stereo unspecified) has an INHIBITION of 19.3%. `OCC1(O)CCN(c2ncccc2C(F)(F)F)CC1` showed an INHIBITION of 24.2%. In the case of `COc1ccccc1OCCNc1snc(Cl)c1C#N`, the INHIBITION is reported as 68.1%. `O=C(O)CCn1ccc(=O)c2cc(F)ccc21` showed an INHIBITION of 38.1%. `CCc1nnsc1C(=O)NCCc1nnc2n1CCC2` was tested, and the INHIBITION was 14.3%. For `CC(=O)N1CCN(c2ncnc3cc4c(cc23)OCCO4)CC1`, the INHIBITION was 36.6%. Work on `c1ccc(CN2CCc3ncnc(N4CCCC4)c3CC2)nc1` yielded an INHIBITION of 46.7%. Molecule `CCCc1nc2c(c(C)c(C)n2Cc2ccncc2)c(N)c1CC` has an INHIBITION of 77.9%. With `Cc1cccc(NC2CCN(C(=O)Nc3ccc(F)c(F)c3)CC2)n1` the INHIBITION was 67.4%. With `O=C(c1ccc(COc2ccc(Cl)cc2)o1)N1N=CCC1(O)C(F)(F)F` (stereo unspecified) the INHIBITION was 89.3%. `O=C(c1ccc(O)cc1)N1C[C@@H]2OCCN(c3ncccn3)[C@@H]2C1` showed an INHIBITION of -15.2%. Molecule `Cc1nccn1CCC1CCN(c2ccncn2)CC1` has an INHIBITION of 35.8%. `Cc1cccc(CNC2CCCc3c2cnn3C)c1` (stereo unspecified) was tested, and the INHIBITION was 25.1%. In the case of `CC(C)Oc1cccc(CNC(=O)NC(C)(C(=O)O)c2ccco2)c1` (stereo unspecified), the INHIBITION is reported as 14.4%. `COCC(=O)N1C[C@@H](c2cc(O)nc(C)n2)[C@H](c2ccccc2F)C1` gave an INHIBITION of 24.49%. Molecule `CC(=O)Nc1cccc(-c2ccccc2CCN)c1` has an INHIBITION of 71.3%. Work on `CNCc1cc(C)n(-c2ccccc2OC)c1C` yielded an INHIBITION of 70.3%. `Cc1ccc(CN2CCN(C(=O)c3ccc(CO)cc3)C(C)C2=O)cc1` (stereo unspecified) showed an INHIBITION of 60.3%. In the case of `CN(c1nc(Cn2cnccc2=O)cs1)C1CC1`, the INHIBITION is reported as 55.5%. `COc1nn(C)c2c1CCCN(S(=O)(=O)c1cccc(F)c1)C2` was tested, and the INHIBITION was -31.3%. Molecule `O=C(NCc1cccnc1-n1cncn1)c1cc(Cl)ccn1` has an INHIBITION of 38.5%. `CC(=O)N1CCN(c2cc(C3CN(C(C)=O)CCO3)nc(C)n2)CC1` (stereo unspecified) showed an INHIBITION of 29.2%. Molecule `COc1ccc2cc(C(=O)NCCNc3ccc(C)nn3)[nH]c2c1` has an INHIBITION of -17.7%. With `CNC(=O)[C@H]1C[C@H]2CN(Cc3ccccc3)C[C@@H]1O2` the INHIBITION was 1.7%. In the case of `CC(=O)N1CC(=O)N(c2ccccc2)CC12CCN(Cc1nccs1)C2` (stereo unspecified), the INHIBITION is reported as -0.912%. In the case of `O=C(c1ccnnc1)N1CCN2C[C@H](OCc3ccccn3)C[C@H]2C1`, the INHIBITION is reported as -5.05%. Work on `c1cnc(N2CCOCC3(CCCN(c4nncs4)C3)C2)cn1` (stereo unspecified) yielded an INHIBITION of 72%. Work on `COc1ccc(CNC(=O)Nc2cccnc2OC)cc1O` yielded an INHIBITION of 9.54%. `O=C(c1cc2ccccc2[nH]1)N1CCCCC1Cn1cccn1` (stereo unspecified) gave an INHIBITION of 48.1%. `CN(C)C(=O)CCCn1ccc(NC(=O)NCc2cccc(F)c2)n1` gave an INHIBITION of 13.8%. Work on `OC(CN1CCN(CC2CC2)CC1)c1ccc(Br)cc1` (stereo unspecified) yielded an INHIBITION of -63.6%. For `CCc1ncncc1C(=O)NCCNS(=O)(=O)c1ccccc1`, the INHIBITION was -118%. For `Cc1nn(C)cc1S(=O)(=O)N(CCc1ccccc1)Cc1ccn(C)n1`, the INHIBITION was 26.75%. `Cn1c(-c2cc3n(n2)CCCN(CC(=O)O)C3)nc2ccccc21` was tested, and the INHIBITION was 57.1%. With `COc1cccc(C2(C(=O)NC3CCc4nccn4C3)CCCC2)c1` (stereo unspecified) the INHIBITION was 34.6%. For `Cc1nc(CO[C@@H]2CN(Cc3nccs3)[C@@H]3COC[C@@H]32)cs1`, the INHIBITION was -56.3%. `CC(C)COCCC(=O)NS(=O)(=O)c1ccc(Cl)s1` showed an INHIBITION of 62.4%. `CCn1ccc2ccnc(CC3CN(C(=O)c4cnco4)C3)c21` gave an INHIBITION of 1.62%. With `CN(C)CCN1C[C@@H]2CN(c3ccccc3)C[C@@H]2C1=O` the INHIBITION was 53.9%. In the case of `Cc1cn[nH]c1C1COCCN1S(=O)(=O)c1cn[nH]c1` (stereo unspecified), the INHIBITION is reported as 23.2%. For `N#Cc1cccc(S(=O)(=O)NC(=O)C2CC(c3ccccc3)=NO2)c1` (stereo unspecified), the INHIBITION was 33.4%. `CN(C)c1ncccc1CNC(=O)N1CCCC1c1cccs1` (stereo unspecified) showed an INHIBITION of 4.71%. With `COc1ccccc1OC1(C(=O)O)CCN(c2nccnc2C)CC1` the INHIBITION was 8.47%. `Cc1cc(C)n(CC2CN(Cc3nc(C4CC4)no3)CCO2)n1` (stereo unspecified) was tested, and the INHIBITION was -27.8%.
